Shown are actives, neighbours in structure and some others; about 3.2% of the full set was active somewhere.
A3A deaminase – blocks human APOBEC3A ssDNA deamination. P31941. recombinant A3A, FAM/TAMRA ssDNA deamination fluorescence. inhibition, % at 20 µM. 0.41% of 330,000 active. AID 493011;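 active = at least 40% inhibition at 20 µM here, with at most 30% in a related deaminase screen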;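 also: plate controls were A3A with DMSO for no effect and wells lacking A3A enzyme for full effect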
Target sequence (P31941 whole entry, looked up): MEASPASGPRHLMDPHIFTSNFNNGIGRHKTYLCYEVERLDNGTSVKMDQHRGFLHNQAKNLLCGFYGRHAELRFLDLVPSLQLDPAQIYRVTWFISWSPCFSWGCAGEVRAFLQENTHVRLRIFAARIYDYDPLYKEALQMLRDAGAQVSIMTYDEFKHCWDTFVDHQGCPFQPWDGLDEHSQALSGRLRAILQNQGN
APOBEC3G inh – APOBEC3G (human) deaminase inhibition. Q9HC16. recombinant A3G, ssDNA deamination FAM/TAMRA fluorescence. inhibition, % at 20 µM. 0.28% of 330,000 active. AID 493012;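 active = inhibition of at least 40% at 20 µM, with no more than 30% in the related APOBEC3A deaminase screen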;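 also: plate controls were DMSO wells with A3G for no effect and wells lacking A3G enzyme for full effect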
Target sequence (Q9HC16 whole entry, looked up): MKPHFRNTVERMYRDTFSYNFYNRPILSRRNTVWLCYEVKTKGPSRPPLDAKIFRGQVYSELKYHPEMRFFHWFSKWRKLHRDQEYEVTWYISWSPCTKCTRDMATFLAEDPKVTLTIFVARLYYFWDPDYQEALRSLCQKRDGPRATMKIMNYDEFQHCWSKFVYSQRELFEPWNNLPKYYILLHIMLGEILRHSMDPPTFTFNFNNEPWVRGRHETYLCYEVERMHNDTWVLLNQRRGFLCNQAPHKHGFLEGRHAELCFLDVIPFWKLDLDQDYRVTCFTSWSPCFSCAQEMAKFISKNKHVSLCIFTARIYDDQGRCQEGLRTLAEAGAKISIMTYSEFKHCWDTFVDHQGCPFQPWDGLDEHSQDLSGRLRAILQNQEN
AHR act – activators of human aryl hydrocarbon receptor | AHR-responsive luciferase reporter cells, luminescence | activation, % at 5 µM | 2.5% of 320,000 active | AID 2796; in the data active = activation above about 47%;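 also: 0% = vehicle wells and 100% = reference agonist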
NTR1 agonist – agonists of human neurotensin receptor NTR1; P30989; NTR1-U2OS beta-arrestin-GFP spot imaging, agonist mode; activation, % at 20 µM; 0.17% of 330,000 active;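 active = activation at or above 40% of the spot to cytoplasm intensity ratio, with at least 20 cells analyzed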;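 also: 0% = DMSO without peptide and 100% = 100 nM NTR1 peptide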
A3G conf – APOBEC3G (human) deaminase inhibition, confirmed; 72% of 890 active; recombinant A3G ssDNA deaminase, UDG/FAM-TAMRA fluorescence; shares compounds with APOBEC3G inh; inhibition, % at 20 µM;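 active = inhibition reaching a set limit in any replicate at 20 µM, the limit being 80% of the first screen's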
UDG ctr A3G – E. coli UDG inhibition in APOBEC3G counter-screen; 710 tested, under 10 active; inhibition, % at 20 µM; UDG counterscreen, FAM/TAMRA oligo fluorescence; shares compounds with APOBEC3G inh;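 active = compounds giving 40% or more inhibition at 20 µM in any one of the three replicates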;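 also: plate controls were DMSO wells with UDG and oligo for no effect and DMSO wells lacking both for full effect; inhibitors lower the FAM signal released by uracil excision and alkaline cleavage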
Numbers without * were called inactive.

How did O=C(COC(=O)CCCN1C(=O)c2cccc3cccc(c23)C1=O)Nc1cccc(C(F)(F)F)c1 do in these assays?
A3A deaminase: 0; APOBEC3G inh: 56*; AHR act: 0; NTR1 agonist: 0; A3G conf: 0

How did CC(C)CNS(=O)(=O)c1ccc(CCC(=O)NCCc2ccccc2)cc1 do in these assays?
A3A deaminase: 2; APOBEC3G inh: -5; AHR act: 3; NTR1 agonist: 2

What do the screens show for `Cc1occc1-c1n[nH]c(=S)n1-c1ccccc1`?
A3A deaminase: -2; APOBEC3G inh: 42*; AHR act: -1; NTR1 agonist: 1; A3G conf: 14*; UDG ctr A3G: -5

Results for COc1ccccc1-c1nn2c(C3COc4ccccc4O3)nnc2s1 (configuration not stated) ?
A3A deaminase: -2; APOBEC3G inh: 51*; AHR act: 31; NTR1 agonist: 4; A3G conf: 3; UDG ctr A3G: 4

Results for c1ccc(CCc2nn3c(Cc4ccccc4)nnc3s2)cc1 ?
A3A deaminase: 2; APOBEC3G inh: 53*; AHR act: 4; NTR1 agonist: 0; A3G conf: 59*

Results for Cc1cc(C)nc(SCC(=O)NC2CCCCC2C)n1 (configuration not stated) ?
A3A deaminase: -1; APOBEC3G inh: -8; AHR act: 0; NTR1 agonist: 0

How did COc1ccc(OC)c(NC(=O)CSc2nc(=O)n(Cc3ccccn3)c3c2CCC3)c1 do in these assays?
A3A deaminase: -3; APOBEC3G inh: -9; AHR act: -1; NTR1 agonist: 0

What do the screens show for `Cc1cccc2c(-c3ccccc3)cc(=O)[nH]c12`?
A3A deaminase: -1; APOBEC3G inh: -3; AHR act: 10; NTR1 agonist: 0

What do the screens show for `COc1ccc(/C=C(\NC(=O)c2ccc(C)cc2)C(=O)Nc2c(C)n(C)n(-c3ccccc3)c2=O)cc1`?
A3A deaminase: -4; APOBEC3G inh: -5; AHR act: -2; NTR1 agonist: 0

How did Cc1c(NC(=O)c2cc(-c3ccc(Cl)cc3)on2)c(=O)n(-c2ccccc2)n1C do in these assays?
A3A deaminase: -4; APOBEC3G inh: -10; AHR act: -3; NTR1 agonist: 0

Results for CCCC(C)c1nnc(NC(=O)c2cc(C(=O)OC)cc([N+](=O)[O-])c2)s1 (configuration not stated) ?
A3A deaminase: 10; APOBEC3G inh: 60*; AHR act: 17; NTR1 agonist: 0; A3G conf: 73*; UDG ctr A3G: 1

What do the screens show for `O=C(COc1ccc(Cl)cc1)Nc1nc(-c2ccncc2)cs1`?
A3A deaminase: 2; APOBEC3G inh: 42*; AHR act: 3; NTR1 agonist: 8; A3G conf: 29

What do the screens show for `COc1ccccc1CNC(=O)C(=O)NCC1CCCN1S(=O)(=O)c1cccs1` (configuration not stated)?
A3A deaminase: -4; APOBEC3G inh: -11; AHR act: 4; NTR1 agonist: 0

Results for O=C(NCc1nnc(SCC(=O)N2CCCCCC2)o1)c1ccco1 ?
A3A deaminase: -1; APOBEC3G inh: 77*; AHR act: 3; NTR1 agonist: 1; A3G conf: 3; UDG ctr A3G: 6

How did C/C(=N\NC(=S)NC1CCCCC1)c1cccc(C(F)(F)F)c1 do in these assays?
A3A deaminase: -4; APOBEC3G inh: -4; AHR act: 4; NTR1 agonist: 6

What do the screens show for `COc1ccc(CC(=O)NCc2ccc(F)cc2)cc1S(=O)(=O)N1CCOCC1`?
A3A deaminase: -3; APOBEC3G inh: -4; AHR act: 2; NTR1 agonist: 0

How did Cc1cc(C)c2cc(C(=O)Nc3ccc4c(c3)OCO4)[nH]c2c1 do in these assays?
A3A deaminase: 2; APOBEC3G inh: 18; AHR act: 10; NTR1 agonist: 1

How did S=C(c1ccc(-c2cccc(Cl)c2)o1)N1CCOCC1 do in these assays?
A3A deaminase: -3; APOBEC3G inh: 43*; AHR act: 11; NTR1 agonist: 2; A3G conf: 26; UDG ctr A3G: 0

How did CC(O)CSc1nc2c(c(=O)[nH]c(=O)n2C)n1Cc1ccccc1Cl (configuration not stated) do in these assays?
A3A deaminase: 2; APOBEC3G inh: 2; NTR1 agonist: 0

How did Nc1n[nH]c(=S)n1-c1ccc(Cl)cc1 do in these assays?
A3A deaminase: -2; APOBEC3G inh: 52*; AHR act: 1; NTR1 agonist: -1; A3G conf: 63*; UDG ctr A3G: 0

Results for CCOC(=O)Cc1csc(-n2sc3ccccc3c2=O)n1 ?
A3A deaminase: 0; APOBEC3G inh: 81*; AHR act: 15; NTR1 agonist: 1; A3G conf: 84*; UDG ctr A3G: 3

Results for CCOC(=O)c1cccc(NC(=O)Cn2cc3c(n2)CCC(C)C3)c1 (configuration not stated) ?
A3A deaminase: 2; APOBEC3G inh: 47*; AHR act: 5; NTR1 agonist: 0; A3G conf: -2

Results for CCOc1ccc(C(=O)N2CCC3(CC2)NCCc2[nH]cnc23)cc1OCC ?
A3A deaminase: -6; APOBEC3G inh: -9; AHR act: 0; NTR1 agonist: 2

Results for Cc1ccc(Nc2nnc(SC3CCOC3=O)s2)cc1 (configuration not stated) ?
A3A deaminase: 1; APOBEC3G inh: -8; AHR act: 3; NTR1 agonist: 4

How did O=C1NC(=O)/C(=C/c2ccc(-c3cc(C(=O)O)ccc3Cl)o2)S1 do in these assays?
A3A deaminase: 39; APOBEC3G inh: 14; AHR act: 0; NTR1 agonist: 0

What do the screens show for `Cc1cccc(C)c1OCc1n[nH]c(=S)n1N`?
A3A deaminase: 3; APOBEC3G inh: 40*; AHR act: 6; NTR1 agonist: 0; A3G conf: 54*; UDG ctr A3G: -3

Results for COc1ccc(C)cc1NS(=O)(=O)c1ccc2c(c1)N(C)CCO2 ?
A3A deaminase: -3; APOBEC3G inh: 1; AHR act: 11; NTR1 agonist: 1

How did S=c1[nH]nc(-c2ccco2)n1/N=C/c1ccccn1 do in these assays?
A3A deaminase: -1; APOBEC3G inh: 59*; AHR act: 6; NTR1 agonist: 0; A3G conf: 83*; UDG ctr A3G: 1

How did Cc1ccc2nc(SCC(=O)Nc3cc(C)on3)[nH]c2c1 do in these assays?
A3A deaminase: 3; APOBEC3G inh: -6; AHR act: 23; NTR1 agonist: 1

What do the screens show for `N#Cc1ccc(COC(=O)c2ccc(N3CCCC3)c([N+](=O)[O-])c2)cc1`?
A3A deaminase: -3; APOBEC3G inh: -6; AHR act: -1; NTR1 agonist: 1

What do the screens show for `O=C(NCCCN1CCOCC1)c1sc2cc([N+](=O)[O-])ccc2c1Cl`?
A3A deaminase: -9; APOBEC3G inh: 58*; AHR act: 7; NTR1 agonist: 0; A3G conf: 85*; UDG ctr A3G: -2
